Inconclusive results are not listed. Where a call stands in place of a potency, no number is given. Active and inactive are the calls of the source. Calls follow the shape of the dose curve; as a rule, active = well fitted inhibition curve with a large enough effect; inconclusive = small, poorly fitted or top-dose-only effect; inactive = no such curve, though single readings can be large or run the other way.
Potency is read from the fitted curve at half-maximal effect.

A short description of this assay: qHTS for Inhibitors of the Aldehyde Dehydrogenase Family (ALDH1A2, ALDH1A3, ALDH2, ALDH3A1) (AID 2061307). Also: nearly all actives have a fitted effect of over 50% in size. As to potency: test system not described further here. The settings on record: ALDH inhibition qHTS; series mostly up to 50.3 µM.
With `NCC(=O)Nc1cc(-c2nn3c(=O)cc(N4CCNCC4)nc3s2)ccn1`, the Potency entry was “inactive”. The same measure for `CSc1ccc(-c2csc(N3CCC(C(N)=O)CC3)n2)cc1`: 4 µM (active).

On to `O=C(NC1CCCN(Cc2ccccc2)C1)c1ccc(-c2cccc([N+](=O)[O-])c2)o1` (stereo not given), for which the Potency was 14.1 µM (active). The result for `CCc1ccc(NC(=O)c2cc3c(=O)n(Cc4cccnc4)ccc3nc2C)cc1` reads “inactive”; that for `CSc1ncc(CNc2cc([N+](=O)[O-])ccc2C)c(N)n1`, 17.8 µM (active); that for `Fc1cc(Cn2cnc3ccccc32)ccc1Cl`, 11.2 µM (active). Regarding `COc1ccc(NC(=O)c2cc(C3CC3)nc3c2c(C)nn3-c2ccccc2)cc1OC`, the Potency result was “inactive”.

Regarding `Cc1ccc2c(=O)cc(C(=O)Nc3cccc(C(F)(F)F)c3)oc2c1C`, the Potency result was “inactive”. As for `Cc1ccccc1C(=O)N1CCc2cc(-c3nc(NC(=O)CC4CCOCC4)sc3C)ccc21`, the Potency was 4.47 µM (active).

For `O=C(c1cccs1)c1no[n+]([O-])c1C(=O)c1cccs1`, the Potency was 1.59 µM (active).

`C=CCn1c(Sc2ncc(C#N)cc2Cl)nnc1-c1ccccc1F`: the Potency entry was “inactive”. The same measure for `Cc1ccc(CNS(=O)(=O)c2ccc3c(c2)CN(C(=O)c2cccnc2)CC3)o1`: “inactive”; for `CC(C)(C)OC(=O)NC1CCN(c2nc(Br)cs2)CC1`: “inactive”; for `O=C1Cc2cc(S(=O)(=O)N3CCN(c4ccc(C(=O)O)cc4)CC3)ccc2N1`: “inactive”. For the compound `O=C(N/N=C/c1ccc(Sc2ccccn2)o1)c1cccc(F)c1`, the Potency is 15.9 µM (active). `N#Cc1nc(-c2cccc3ccccc23)oc1NCCC1CNC1`: the Potency was 15.8 µM (active). In the case of `O=C(c1cccc(F)c1)N1CCCC2(CCN(C(c3ccccc3)c3ccccc3)C2)C1` (stereo not given), the Potency result is “inactive”. On to `COc1ccc(-n2ccc(C(=O)Nc3cccnc3OC)n2)cc1`, for which the Potency entry is “inactive”. Regarding `COc1cccc(NC(=O)c2cc3c(-c4ccc(Cl)cc4)nn(C)c3s2)c1`, the Potency entry was “inactive”. The result for `O=C1C=CC(=O)N1c1cccc(Br)c1` reads 0.0896 µM (active). As for `COc1ccc(OC)c(NC(=O)c2cc3cccc(OC)c3oc2=O)c1`, the Potency entry was “inactive”.

For `CCN1CCN(C(=S)c2ccc([N+](=O)[O-])cc2)CC1`, the Potency entry was “inactive”.

Consider `Cc1occc1C(=O)N1CCc2cc(-c3nc(NC(=O)Cc4ccc5c(c4)OCO5)sc3C)ccc21`, for which the Potency was 7.08 µM (active).

As for `O=C1c2ccccc2-c2nnc(-c3ccncc3)cc21`, the Potency result was “inactive”. `COc1ccc(-c2cc(=O)n(-c3nc(C(=O)O)cs3)[nH]2)cc1`: the Potency entry was “inactive”. The same measure for `N[C@H](CCC(=O)Nc1cccc(-c2nn3c(=O)cc(N4CCNCC4)nc3s2)c1)C(=O)O`: “inactive”; for `CN1CCC(CNCc2nccc3c(=O)[nH]c(COc4ccc(Cc5ccccc5)cc4)nc23)C1` (stereo not given): “inactive”. The same measure for `O=C(Nc1ccc(S(=O)(=O)N2CCOCC2)cc1)c1ccc(CN2CCc3ccccc3C2)cc1`: “inactive”; for `N[C@H](Cc1cscn1)C(=O)Nc1cccc(-c2nn3c(=O)cc(N4CCNCC4)nc3s2)c1`: “inactive”. Turning to `Cc1ccc(CNC(=O)c2cc(=O)c3cc(C)ccc3o2)cc1`, the Potency result is “inactive”. On to `CC(Sc1nc2nn(C3COC3)cc2c(=O)n1-c1ccccc1)c1ccccc1` (stereo not given), for which the Potency entry is “inactive”. For `O=C(Nc1cccc(-c2ccc(N3CCOCC3)nn2)c1)Nc1ccccc1C(F)(F)F`, the Potency entry was “inactive”.

For the compound `O=C(N/N=C/c1ccc(Sc2nc3ccccc3s2)o1)c1cccc(F)c1`, the Potency is 0.896 µM (active).

Consider `Cc1c(P(=S)(c2ccccc2)c2ccccc2)[n+]2ccccc2n1C/C=C/c1cccc(Br)c1`, for which the Potency is 3.16 µM (active).

As for `Cc1ccc(N2CCN(C(=S)c3ccc(-c4ccccc4[N+](=O)[O-])o3)CC2)cc1`, the Potency was 3.57 µM (active).

Consider `Cc1c(P(=S)(c2ccccc2)c2ccccc2)[n+]2ccccc2n1C/C=C/c1ccc(C(F)(F)F)cc1`, for which the Potency is 7.94 µM (active). For the compound `C=CCOc1c(Cl)cc(CNc2ccc(N(C)C)cc2)cc1OC`, the Potency was 0.449 µM (active). For `CSc1cc2c(s1)c1cnn(Cc3cccc(N)c3)c(=O)c1n2C`, the Potency result was “inactive”.

For the compound `Cc1c(NCCOc2ccccc2F)cccc1C(N)=O`, the Potency result was “inactive”.

As for `N#Cc1ccc(CN2CCC(N(CCc3ccccc3)Cc3ccccc3)CC2)cc1`, the Potency result is “inactive”.

These data come from PubChem BioAssay (NCATS).
